# Shown are actives, neighbours in structure and some others; about 3.5% of the full set was active somewhere.
# Autofluor counter: counter-screen for toxin protease inhibitors: compound fluorescence; fluorescence intensity (no concentration beside the values); compound autofluorescence counterscreen, microsphere flow cytometry; stronger effect = higher value; 360,000 tested, 3.1% active; in the data active = fluorescence intensity above about 16000; inconclusive = no clear call, values can overlap the other calls
# BoNT-A LC inh2: BoNT A light chain protease inhibition. multiplex microsphere protease substrate cleavage, flow cytometry. inhibition, % at 10 µM. 360,000 tested, 0.17% active. AID 588499; also: plate controls were buffer without enzyme for full effect and enzyme alone for no effect
# Anthrax LF inh2: anthrax lethal factor protease inhibition | multiplex microsphere protease cleavage assay, LF | P15917 | AID 588501 | inhibition, % at 10 µM | 360,000 tested, 0.12% active; also: plate controls were buffer without enzyme for full effect and enzyme alone for no effect
# Target sequence (P15917 whole entry, looked up): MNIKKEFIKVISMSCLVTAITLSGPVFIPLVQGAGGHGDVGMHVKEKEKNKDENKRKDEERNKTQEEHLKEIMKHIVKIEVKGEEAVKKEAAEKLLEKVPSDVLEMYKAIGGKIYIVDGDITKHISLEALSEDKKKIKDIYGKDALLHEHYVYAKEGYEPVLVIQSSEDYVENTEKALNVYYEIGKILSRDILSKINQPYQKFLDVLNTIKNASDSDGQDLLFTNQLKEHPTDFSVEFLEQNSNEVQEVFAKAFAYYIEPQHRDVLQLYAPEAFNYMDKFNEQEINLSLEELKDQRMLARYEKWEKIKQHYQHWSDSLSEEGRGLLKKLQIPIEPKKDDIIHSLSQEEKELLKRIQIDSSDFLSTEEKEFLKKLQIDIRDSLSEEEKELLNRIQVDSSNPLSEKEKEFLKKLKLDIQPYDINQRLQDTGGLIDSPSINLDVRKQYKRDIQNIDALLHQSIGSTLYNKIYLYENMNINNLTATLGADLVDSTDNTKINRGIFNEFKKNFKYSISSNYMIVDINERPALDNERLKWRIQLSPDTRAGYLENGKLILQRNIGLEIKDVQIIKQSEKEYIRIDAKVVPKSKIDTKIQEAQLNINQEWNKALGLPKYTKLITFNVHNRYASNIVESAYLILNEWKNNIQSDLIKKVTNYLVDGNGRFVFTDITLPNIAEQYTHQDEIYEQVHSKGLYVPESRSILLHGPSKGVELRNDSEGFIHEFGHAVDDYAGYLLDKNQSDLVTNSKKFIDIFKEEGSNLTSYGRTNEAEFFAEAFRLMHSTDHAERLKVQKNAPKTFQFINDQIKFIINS
# BoNT F protease: inhibitors of Botulinum neurotoxin F light chain protease; AID 588497; inhibition, % at 10 µM; Multiplex microsphere protease cleavage assay, flow cytometry; 360,000 tested, 0.22% active; in the data active = inhibition above about 35%, passing the limit was not always enough; inconclusive = no clear call, values can overlap the other calls; also: plate controls were buffer without enzyme for full effect and enzyme alone for no effect
# Active calls of the source: *; ? = inconclusive. Rule as the data show it, unless noted: active = inhibition above about 30%; inconclusive = no clear call, values can overlap the other calls; inactive = below that.
SMILES,Autofluor counter,BoNT-A LC inh2,Anthrax LF inh2,BoNT F protease
O=C(NCC(c1ccco1)N1CCCC1)c1cc2ccccc2s1 (stereo not drawn),16777*,-4,6,29
CC1(C)CC(=O)c2sc(NC(=O)C3CC3)nc2C1,5400,0,-4,-6
Cc1ccc(S(=O)(=O)c2c(N)n(CCC(C)C)c3nc4ccccc4nc23)cc1,22605*,2,2,0
Cc1ccc(C(=O)Cn2c(=N)n(CCN3CCOCC3)c3ccccc32)cc1,4052,0,1,-3
CC(c1ccccc1)N1CNc2c(c(=O)n(C)c(=O)n2C)C1 (stereo not drawn),3160,0,-1,-5
O=C(OCC(=O)N1CCCC1=O)c1cc2ccccc2o1,3007,0,-5,-6
O=C(C1CCC(=O)N1Cc1ccccc1Cl)N1CCC2(CC1)OCCO2 (stereo not drawn),20370*,5,0,8
COCCC(C(=O)Oc1c(C(C)(C)C)cc(C)cc1C(C)(C)C)c1ccccc1 (stereo not drawn),3930,0,-2,2
COc1ccc(N(CC(O)CN2C(=O)NC(C)(C)C2=O)S(=O)(=O)c2ccc(C)cc2)cc1 (stereo not drawn),23111*,1,3,2
COC(=O)c1ccc(NC(=O)CN(C)S(=O)(=O)c2ccc(OC)c(C)c2)cc1,24716*,-4,-4,-8
COc1cc(Br)cc(CN2CCN(c3ncccn3)CC2)c1O,4172,-4,-5,-21
Cn1nc(C(F)(F)F)c(-c2cccc(C(F)(F)F)c2)c1NC(=O)c1ccco1,6253,-1,-2,-2
COc1ccc(NC(C)=O)cc1NC(=O)CSc1nnc(-c2ccncc2)n1C,21036*,?,-5,1
CCS(=O)(=O)n1nc(-c2ccc(Cl)cc2)nc1SC,22674*,-1,-4,-2
Cc1c(NC(=O)CSc2ccc(Cl)cc2)c(=O)n(-c2ccccc2)n1C,4554,0,6,-4
Cc1ccc(S(=O)(=O)N(CC(=O)N2CCN(c3ccccc3F)CC2)C2CCCCC2)cc1,20732*,-1,-1,-3
COC(=O)C1[C@H]2C(=O)N(Cc3cccs3)C[C@]23C=C[C@H]1O3 (stereo partly drawn),23081*,-1,-1,-3
Cc1ccc(OCC(=O)Nc2ccc(C)c(F)c2)c([N+](=O)[O-])n1,5845,4,6,9
CC(=O)Nc1ccc(NC(=O)C2CCN(S(=O)(=O)c3ccc4c(c3)OCCO4)CC2)cc1,3767,0,-5,-2
CC(=O)c1nc2ccccc2n1S(=O)(=O)c1ccc(Cl)cc1,18292*,?,0,-13
Cn1c(N)nc(N)c(NC=O)c1=O,5830,0,5,2
COc1ccc(NC(=O)C2CC(c3ccc(OC)c(OC)c3)=NO2)cc1OC (stereo not drawn),10820,1,-8,-22
COC(=O)[C@H]1C[C@@]2(O)CN(S(=O)(=O)c3ccc(C)cc3)C[C@@]2(OC(=O)NCC2CCCCC2)C[C@H]1C(=O)OC,3070,0,-5,2
Cc1cccc(NC(=O)COC(=O)CN2C(=O)C3CCCCC3C2=O)c1C (stereo not drawn),3728,0,-7,4
CC(Sc1n[nH]c(N)n1)C(=O)NC1CCCCC1C (stereo not drawn),?,0,-7,-1
SMILES,Autofluor counter,BoNT-A LC inh2,Anthrax LF inh2,BoNT F protease
Cc1c(N=Cc2cc3c(cc2Cl)OCO3)c(=O)n(-c2ccccc2)n1C,23177*,1,-3,0
CCN(CC)c1nc(N)nc(NS(=O)(=O)c2ccc(Cl)cc2)n1,19449*,?,2,6
Cn1c(=O)c2c(nc(NCc3ccco3)n2Cc2ccc(Cl)cc2Cl)n(C)c1=O,24075*,-4,-4,-7
CCOC(=O)N1CCN(C(=O)c2ccc3c(=O)n(-c4ccc(OC)cc4)c(=S)[nH]c3c2)CC1,3148,-2,1,-38
CC(C)C(NC(=O)CCNC(=O)c1ccccc1Cl)c1nc2ccccc2[nH]1 (stereo not drawn),?,0,-6,2
COc1ccc(C(=O)NCCNC(C)=O)cc1S(=O)(=O)NCc1ccc(Cl)cc1,19992*,-1,-2,-6
CCN(CC)c1ccc(/C=C(/C#N)c2nc3ccc(C)cc3[nH]2)c(OC(C)C)c1,27707*,-3,-4,64*
COC(=O)Nc1ccc(S(=O)(=O)N2CCCc3ccccc32)cc1,16570*,-1,-1,-2
Cc1ccc(Oc2nnc(-c3ccccc3)c3ccccc23)cc1,21278*,6,-4,6
COc1ccc(NC(C)=O)cc1NC(=O)CSc1nnc(-c2ccccc2)n1N,10659,-1,-2,-1
Cc1ccc2cc(NC(=O)C3(C)CCN(C)C3)ccc2n1 (stereo not drawn),3849,0,3,-2
CCC(=O)Nc1c(-c2ccc(Cl)cc2)c(=O)c2ccccc2n1C,3007,0,-15,-19
